This is an account of results in article PMC11062922 (Nature Chemical Biology, 2023).

Design in all cases: species or system human, MV4-11 + K-562 + COLO205 + SK-N-BE2 + OVCAR-8
Assay [1] relates to CAMK2B. The settings on record: read-out: apparent Kd; compound concentrations: 100 nM and 1000 nM (sheet 'Samples'), CATDS: 0.26217327719794398; n = 1.
Assay [2] deals with CAMK2D. The settings on record: read-out: apparent Kd; compound concentrations: 100 nM and 1000 nM (sheet 'Samples'), CATDS: 0.25731079955705399; n = 1.
In assay [3] the test system is CDK10. The settings on record: read-out: apparent Kd; compound concentrations: 100 nM and 1000 nM (sheet 'Samples'), CATDS: 0.15001944527595701; n = 1.
In assay [4] the test system is FN3K. To be noted: read-out: apparent Kd; compound concentrations: 100 nM and 1000 nM (sheet 'Samples'), CATDS: 0.12433120780871; n = 1.
For assay [5], the system named is ICK. To be noted: read-out: apparent Kd; compound concentrations: 100 nM and 1000 nM (sheet 'Samples'), CATDS: 0.14025095323079101; n = 1.
Assay [6] concerns MAPK1. The settings on record: read-out: apparent Kd; compound concentrations: 100 nM and 1000 nM (sheet 'Samples'), CATDS: 0.154787589884953; n = 1.
For assay [7], the system named is CDC42BPB. To be noted: read-out: apparent Kd, n = 1.
In assay [8] the test system is PRKX. To be noted: read-out: apparent Kd; compound concentrations: 100 nM and 1000 nM (sheet 'Samples'), CATDS: 0.17762279557226701; n = 1.
The subject of assay [9] is ROCK1. To be noted: read-out: apparent Kd, n = 1.
Assay [10] relates to ROCK2. To be noted: read-out: apparent Kd, n = 1.
The subject of assay [11] is CDC42BPG. To be noted: read-out: apparent Kd, n = 1.
For assay [12], the system named is GAK. The settings on record: read-out: apparent Kd; compound concentrations: 100 nM and 1000 nM (sheet 'Samples'), CATDS: 0.13668141663723599; n = 1.
The subject of assay [13] is MAPK10. The settings on record: read-out: apparent Kd; compound concentrations: 100 nM and 1000 nM (sheet 'Samples'), CATDS: 0.12548752602980501; n = 1.
Assay [14] has as its system MAPK14. To be noted: read-out: apparent Kd; compound concentrations: 100 nM and 1000 nM (sheet 'Samples'), CATDS: 0.192952593667473; n = 1.
In assay [15] the test system is MAPK9. To be noted: read-out: apparent Kd; compound concentrations: 100 nM and 1000 nM (sheet 'Samples'), CATDS: 0.107953199944472; n = 1.
In assay [16] the test system is MAPKAPK2. The settings on record: read-out: apparent Kd, compound concentrations: 100 nM and 1000 nM (sheet 'Samples'), n = 1.
Assay [17] deals with NQO1. To be noted: read-out: apparent Kd; compound concentrations: 100 nM and 1000 nM (sheet 'Samples'), CATDS: 8.60735929712554E-2; n = 1.
For assay [18], the system named is TNIK. The settings on record: read-out: apparent Kd; compound concentrations: 100 nM and 1000 nM (sheet 'Samples'), CATDS: 0.13491621958450101; n = 1.
Assay [19] has as its system MAPK11. The settings on record: read-out: apparent Kd; compound concentrations: 100 nM and 1000 nM (sheet 'Samples'), CATDS: 0.36528894613698598; n = 1.
Assay [20] has as its system TNK2. To be noted: read-out: apparent Kd; compound concentrations: 100 nM and 1000 nM (sheet 'Samples'), CATDS: 0.23701561839687901; n = 1.
The subject of assay [21] is CDC42BPA. The settings on record: read-out: apparent Kd; compound concentrations:100 nM and 1000 nM (sheet 'Samples'); n = 1.
Assay [22] relates to CDKL5. To be noted: read-out: apparent Kd; compound concentrations:100 nM and 1000 nM (sheet 'Samples'); n = 1.
For assay [23], the system named is GRK6. The settings on record: read-out: apparent Kd; compound concentrations:100 nM and 1000 nM (sheet 'Samples'); n = 1.
The test system of assay [24] is LATS1. The settings on record: read-out: apparent Kd; compound concentrations:100 nM and 1000 nM (sheet 'Samples'); n = 1.
The subject of assay [25] is PKN1. The settings on record: read-out: apparent Kd; compound concentrations:100 nM and 1000 nM (sheet 'Samples'); n = 1.
The test system of assay [26] is PKN2. The settings on record: read-out: apparent Kd; compound concentrations:100 nM and 1000 nM (sheet 'Samples'); n = 1.
For assay [27], the system named is PKN3. To be noted: read-out: apparent Kd; compound concentrations:100 nM and 1000 nM (sheet 'Samples'); n = 1.
The subject of assay [28] is PRKAA1. To be noted: read-out: apparent Kd; compound concentrations:100 nM and 1000 nM (sheet 'Samples'); n = 1.
Assay [29] has as its system PRKACA. The settings on record: read-out: apparent Kd; compound concentrations:100 nM and 1000 nM (sheet 'Samples'); n = 1.
Assay [30] has as its system PRKACB. The settings on record: read-out: apparent Kd; compound concentrations:100 nM and 1000 nM (sheet 'Samples'); n = 1.
Assay [31] relates to PRKAG1. The settings on record: read-out: apparent Kd; compound concentrations:100 nM and 1000 nM (sheet 'Samples'); n = 1.
Assay [32] has as its system PRKAG2. The settings on record: read-out: apparent Kd; compound concentrations:100 nM and 1000 nM (sheet 'Samples'); n = 1.
For assay [33], the system named is PRKCA. The settings on record: read-out: apparent Kd; compound concentrations:100 nM and 1000 nM (sheet 'Samples'); n = 1.
Assay [34] relates to PRKCD. The settings on record: read-out: apparent Kd; compound concentrations:100 nM and 1000 nM (sheet 'Samples'); n = 1.
In assay [35] the test system is PRKG1. The settings on record: read-out: apparent Kd; compound concentrations:100 nM and 1000 nM (sheet 'Samples'); n = 1.
Assay [36] deals with PRKX;PRKY. The settings on record: read-out: apparent Kd; compound concentrations:100 nM and 1000 nM (sheet 'Samples'); n = 1.
Assay [37] has as its system RPS6KA5. The settings on record: read-out: apparent Kd; compound concentrations:100 nM and 1000 nM (sheet 'Samples'); n = 1.
In assay [38] the test system is RPS6KB1. The settings on record: read-out: apparent Kd; compound concentrations:100 nM and 1000 nM (sheet 'Samples'); n = 1.
Setting [39] is: compound concentrations:100 nM and 1000 nM (sheet 'Samples').

Where two headings read alike, the source gives them in different places.

Turning to `Cn1cc(C2=C(N3CCOCC3)C(=O)NC2=O)c2ccccc21` [RO3303031-000], the potency estimated from few doses is 327 nM in assay [1]; 336 nM in assay [2]; 957 nM in assay [3]; 1620 nM in assay [4]; 1140 nM in assay [5]; 887 nM in assay [6].
For the molecule `CC1=C(C(=O)Nc2cc(Cl)c3[nH]ncc3c2)C(c2ccc(C(F)(F)F)cc2)CC(=O)N1` (stereo not drawn) [GSK466317A], the potency estimated from few doses in assay [7] (compound concentrations: 100 nM and 1000 nM (sheet 'Samples'), CATDS: 0.18288519935085101) is 1940 nM; in assay [8] it was 2180 nM; in assay [9] (compound concentrations: 100 nM and 1000 nM (sheet 'Samples'), CATDS: 0.39431900573288498), 277 nM; in [10] (compound concentrations: 100 nM and 1000 nM (sheet 'Samples'), CATDS: 0.422625118244225), 246 nM.
Take `N#Cc1ccc2c(-c3ccnc(NC4CC4)n3)c(-c3ccc(F)cc3)nn2c1` [GW561436X]: the potency estimated from few doses in assay [11] (compound concentrations: 100 nM and 1000 nM (sheet 'Samples'), CATDS: 0.104980182660456) is 1180 nM; in assay [12], 650 nM; in [13], 775 nM; in assay [14], 356 nM; in assay [15], 1100 nM; in [16] (CATDS: 0.17502946768032501) it was 417 nM. Besides, the potency estimated from few doses is 2220 nM in assay [17] and 667 nM in assay [18].
For `COc1ccc(-c2nn3ncccc3c2-c2ccnc(Nc3cccc(C(F)(F)F)c3)n2)cc1` [GW827105X], the potency estimated from few doses in assay [11] (compound concentrations: 100 nM and 1000 nM (sheet 'Samples'), CATDS: 1) is 1920 nM.
As for `Nc1c(C(=O)c2cccc(CCS(N)(=O)=O)c2)cnn1-c1ccc(F)cc1` [RO1162009-000], the potency estimated from few doses is 1250 nM in assay [11] (compound concentrations: 100 nM and 1000 nM (sheet 'Samples'), CATDS: 0.22426146716058901); 500 nM in assay [19]; 1340 nM in assay [16] (CATDS: 0.21813918573992899); 1100 nM in assay [20].
Turning to `COc1ccc(C[C@@H](CN)NC(=O)c2cc(Br)c(-c3ccnc4[nH]ccc34)s2)cc1.COc1ccc(C[C@@H](CN)NC(=O)c2cc(Br)c(-c3ccnc4[nH]ccc34)s2)cc1.Cl.Cl` [GSK1389063A], the potency estimated from few doses in assay [21] was 757 nM; in [7] (setting [39]), 80.7 nM; in assay [11] (setting [39]), 21.2 nM; in assay [22] it was 1370 nM; in [23], 93 nM; in [24] it was 287 nM. Besides, the potency estimated from few doses was 339 nM in [25]; 897 nM in [26]; 921 nM in assay [27]; 1570 nM in assay [28]; 11.7 nM in assay [29]; 23.5 nM in assay [30]. The potency estimated from few doses in assay [31] is 976 nM; in assay [32] it was 863 nM; in assay [33], 2340 nM; in assay [34], 1750 nM; in [35], 27.3 nM; in assay [36] it was 127 nM. Besides, the potency estimated from few doses is 17.9 nM in [9] (setting [39]), 21.5 nM in [10] (setting [39]), 899 nM in assay [37] and 130 nM in [38].
